Whole data set: some 39,000 sequences, median “fluorescence intensity (a.u.)” near 4,300, cut for the highest 2% near 39,000. What follows is part of a selection rich in the highest values, with near analogues and random picks from the rest.

The target in the test is T1, OsSMF1 (Oryza sativa, UniProt Q6ZLB0 1-436).
T1 sequence: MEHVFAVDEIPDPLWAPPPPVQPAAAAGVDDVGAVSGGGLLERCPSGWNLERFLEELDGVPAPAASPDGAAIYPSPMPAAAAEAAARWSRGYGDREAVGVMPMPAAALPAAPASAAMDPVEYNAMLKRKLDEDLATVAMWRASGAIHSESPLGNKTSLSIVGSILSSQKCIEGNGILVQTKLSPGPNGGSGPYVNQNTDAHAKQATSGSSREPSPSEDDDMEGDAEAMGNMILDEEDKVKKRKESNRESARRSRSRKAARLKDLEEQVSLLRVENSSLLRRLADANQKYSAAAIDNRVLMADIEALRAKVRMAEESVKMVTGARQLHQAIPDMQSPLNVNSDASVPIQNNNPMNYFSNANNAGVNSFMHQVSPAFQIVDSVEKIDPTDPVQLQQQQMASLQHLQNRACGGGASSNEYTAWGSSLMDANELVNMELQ
As to the kind of experiment: protein-binding microarray (RPBM); PBS, 2% BSA, 51.3 ng/ul salmon testes DNA, 50 uM zinc acetate, 200 nM TF, 25 C, 1 h; high values mean tight binding. The conditions noted are these: protein: recombinant; tags: N-terminal polyhistidine and DsRed monomer fusion (pET32a); chain copies: 2; label: CyDye5-dUTP incorporated in the synthesized complementary strand; 3' TTTTT single-stranded linker to array surface; dsDNA, one strand shown. In outline:
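For the binding signal, per-feature fluorescence intensity was read in arbitrary units on an Axon 4000B scanner. Before scanning, a 2% BSA-blocked custom Agilent array made double-stranded with Cy5-dUTP was washed after 1 h at 25 °C with 200 nM protein and 50 µM zinc acetate. The proteins were Ni–NTA-purified transcription factors with N-terminal polyhistidine and DsRed fusions, expressed in E. coli BL21-CodonPlus.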
Regarding “TGCATAAGTGTCCGTACCAGTACGGTCAGAGTGACATATGCGGAGTCACCTAGTGCAG”, the binding signal is 3770 fluorescence intensity (a.u.). Take “ATTTGTCTTATGTATATGCTGTATAGGATCTATGGACGCCCGGAGTCACCTAGTGCAG”: the binding signal was 3520 fluorescence intensity (a.u.).

Turning to “CCCGGGCCTCGCCGCGCCGCGCCACGCCACGCCTCCGCCCCGGAGTCACCTAGTGCAG”, the binding signal was 7580 fluorescence intensity (a.u.).

“GCAGAGTTCAGAATTTGTTCAGTTTAGGTGCTTCTGTAATCGGAGTCACCTAGTGCAG”: the binding signal is 55600 fluorescence intensity (a.u.).

In the case of “AGCCTAGGAGGAGATGTGACCTCACAGTCAGGTGTCATCGCGGAGTCACCTAGTGCAG”, the binding signal is 3660 fluorescence intensity (a.u.).

“TTCCTGACTTCCTCCTCCCTTTCTTCTCTCGCCGCCGAGACGGAGTCACCTAGTGCAG”: the binding signal was 41400 fluorescence intensity (a.u.). The same measure for “GTTGAATTCTGTGCGTGTAAGCAGACCTGCATTGCCGTCGCGGAGTCACCTAGTGCAG”: 3170 fluorescence intensity (a.u.).

For the sequence “TTCAGGTGATGAGTCAATGGAGGAGGATGTCATGGAGATTCGGAGTCACCTAGTGCAG”, the binding signal is 4750 fluorescence intensity (a.u.).

As for “AATTAATCCATTATTAACAAATGTTTACTGTAGCATCACACGGAGTCACCTAGTGCAG”, the binding signal was 51600 fluorescence intensity (a.u.).

Consider “CTAATGCCACGTAAGTGCCACGTGGCATGAAAACCGGGTTCGGAGTCACCTAGTGCAG”, for which the binding signal is 46300 fluorescence intensity (a.u.).

On to “TCCACCTGGGTTCAAATCCTAGATTTGACACGGGTGCTCGCGGAGTCACCTAGTGCAG”, for which the binding signal is 4830 fluorescence intensity (a.u.). As to “AATTATGTTTTATAAGACGTTAGCATTTAAACTACAATCCCGGAGTCACCTAGTGCAG”, the binding signal is 55600 fluorescence intensity (a.u.).

As for “GAGTCGTTATCTGCATTGATGTGTCTCCTGACTCCTGAGACGGAGTCACCTAGTGCAG”, the binding signal was 3840 fluorescence intensity (a.u.). With “GCCCGGAAGCTAGCGCCTCGTCGACTTGGGCGGCGGCTGACGGAGTCACCTAGTGCAG”, the binding signal is 18000 fluorescence intensity (a.u.). Then “TATTCTGATTGGAACTTATGAGTCTTGAATTCTTGATTCTCGGAGTCACCTAGTGCAG”, with 29700 fluorescence intensity (a.u.); and “CCCTCGCCGCCACGGCGAACCCCTCGCCGCCGCCACCGCCCGGAGTCACCTAGTGCAG”, with 3570 fluorescence intensity (a.u.); and “CAGGGGCATTTCCGTAAACTCCCACGTGGCACAGATACGGCGGAGTCACCTAGTGCAG”, with 13200 fluorescence intensity (a.u.).

For the sequence “GGTGGGGACCACCAGGACGGACGTGTAGGGCCTCCTGAAGCGGAGTCACCTAGTGCAG”, the binding signal is 4270 fluorescence intensity (a.u.). The same measure for “GGTGTGTATTGACGCACCACGTATGTCTATCTTCTTTCGTCGGAGTCACCTAGTGCAG”: 3820 fluorescence intensity (a.u.); for “GGCGGCGTTCGCGGCGGCGACGTGGGCGTACCTGACGGCGCGGAGTCACCTAGTGCAG”: 3590 fluorescence intensity (a.u.); for “CATCGCCGCGCGTGCACCAGAGGACCAGACCGACCGGCGTCGGAGTCACCTAGTGCAG”: 50200 fluorescence intensity (a.u.). Then “GAGCGCGGAAGCCGGCGGCGGCCGTACGTGTTCGGCCGGCCGGAGTCACCTAGTGCAG”, with 3410 fluorescence intensity (a.u.); and “ATGAGAGATAAGTAGATGACACATTCACAGTTGCTATAGTCGGAGTCACCTAGTGCAG”, with 4040 fluorescence intensity (a.u.); and “CTTTTGCTCACATGGCGTGCCACCGTGGCGTGCCCGCATGCGGAGTCACCTAGTGCAG”, with 16200 fluorescence intensity (a.u.). Consider “GTAATTAAATTAAATTAAATTGATTAATACCAACCCTGGTCGGAGTCACCTAGTGCAG”, for which the binding signal was 24500 fluorescence intensity (a.u.). For “ATCAAAATGGCAACAAAAGGGAGTCCAAAGTGAAAATTTTCGGAGTCACCTAGTGCAG”, the binding signal was 36100 fluorescence intensity (a.u.). Then “TGGAGGAGGAGGAGGGGAGACCACCGGAGGTAGGCGAATCCGGAGTCACCTAGTGCAG”, with 3140 fluorescence intensity (a.u.); and “CCGTTGCCGCGCCGTGGACCGACAGCCACTGACGTCACCCCGGAGTCACCTAGTGCAG”, with 18600 fluorescence intensity (a.u.).

As to “ACATCATCGGCTACGTCAGGTCCAGCGCCGCCGCCAAGGCCGGAGTCACCTAGTGCAG”, the binding signal is 6640 fluorescence intensity (a.u.).

On to “CATTGGTGGCGTAATGTGGTTGTTAGTGATTTGTTGCACCCGGAGTCACCTAGTGCAG”, for which the binding signal is 3460 fluorescence intensity (a.u.). In the case of “TATGGAGTGAAATGTCAGACTCCAAATGACTTATATGATGCGGAGTCACCTAGTGCAG”, the binding signal is 64100 fluorescence intensity (a.u.). On to “TGTGCCCTCTCCGTTCGATCCAGGAAAATGATAGTGTGATCGGAGTCACCTAGTGCAG”, for which the binding signal is 50200 fluorescence intensity (a.u.). As to “TCGCTGATGAAAATGATGAGCATGGTGAGGGGAAGAAGGGCGGAGTCACCTAGTGCAG”, the binding signal is 22400 fluorescence intensity (a.u.). The same measure for “CGGTGTTTGTAATTCATTTTATATAATGAAAATGGATTATCGGAGTCACCTAGTGCAG”: 44600 fluorescence intensity (a.u.). With “ACATCTAAAAGTAACTTGAGTTTTCTAAGCAACACATAAGCGGAGTCACCTAGTGCAG”, the binding signal is 24700 fluorescence intensity (a.u.).

As to “TGGTTCAAAATGTAAACATTAGTTAAATGGTGATCCAAAGCGGAGTCACCTAGTGCAG”, the binding signal is 49900 fluorescence intensity (a.u.). Turning to “GTTAACAGTAAGTTATTCTTTGAACTCCATATATTTGTTCCGGAGTCACCTAGTGCAG”, the binding signal was 3440 fluorescence intensity (a.u.). Regarding “CCGGATGACATGATGACACCGCTACCCATTAAGTTTCGTCCGGAGTCACCTAGTGCAG”, the binding signal was 4050 fluorescence intensity (a.u.).

Take “CAACCAAGCAAGCGGCAGCAGAGCGCGAGTCATGCGACCCCGGAGTCACCTAGTGCAG”: the binding signal was 3180 fluorescence intensity (a.u.). As for “GCCTGTGGCCCACGCCGTCAGTGGGAGTGGCGGTGTCGGGCGGAGTCACCTAGTGCAG”, the binding signal was 3960 fluorescence intensity (a.u.).

On to “ACCTGTATTTGTCATTATTTAGTGGACTCTGCTTAGTTCTCGGAGTCACCTAGTGCAG”, for which the binding signal is 3390 fluorescence intensity (a.u.).

Take “AGATTAGGTTGCTGTAGCCATGACTGTGAGTTGTGACTAGCGGAGTCACCTAGTGCAG”: the binding signal was 4030 fluorescence intensity (a.u.). For “GGCGGCGATGGCGGCCGTGCTGACGGACGATTTCCTGCTCCGGAGTCACCTAGTGCAG”, the binding signal was 3220 fluorescence intensity (a.u.). Turning to “TTGTTGGTGTTTCCTCGTCCGCGTCGTCGGTTGCATTCTCCGGAGTCACCTAGTGCAG”, the binding signal was 3190 fluorescence intensity (a.u.). As for “AGCTTCAGGAGTTCTTGTCACGTCTCGAGGAAGAGAGGCTCGGAGTCACCTAGTGCAG”, the binding signal was 3740 fluorescence intensity (a.u.). As for “CGTGTCCTAATCACCTTGCTTACGTGGCACTTGCCGATTCCGGAGTCACCTAGTGCAG”, the binding signal was 43900 fluorescence intensity (a.u.). As for “CCTATTCCTTGTCACTATGACACCGTCATATATCTATGCACGGAGTCACCTAGTGCAG”, the binding signal is 3420 fluorescence intensity (a.u.). For the sequence “GCATCGCCATCGCCGCGTGGTGGCGCACCATTCGCGTCACCGGAGTCACCTAGTGCAG”, the binding signal was 5300 fluorescence intensity (a.u.).

As for “AAGTGCCTACCAAGCCAGCATCGTGTCATAGCCGGAGCATCGGAGTCACCTAGTGCAG”, the binding signal is 3730 fluorescence intensity (a.u.). The same measure for “GCCCGTGCCAGGGCTGCTACCTCGGCACACTGGCCGGCACCGGAGTCACCTAGTGCAG”: 3350 fluorescence intensity (a.u.); for “TCATTTCTAATGTAAATTATCTTTTGCGTAAGTAATTTCTCGGAGTCACCTAGTGCAG”: 3230 fluorescence intensity (a.u.).

Take “TAAGATGGAGGAGGCGAGGAGAGTTGCGTAGGATGGAGTGCGGAGTCACCTAGTGCAG”: the binding signal is 3880 fluorescence intensity (a.u.). “GACATTTACATGTACTGATTGCTGATTGCCATTGATTCATCGGAGTCACCTAGTGCAG”: the binding signal was 22800 fluorescence intensity (a.u.).

For “TTGATAATTACTCTTACGTCCCTCACCCTATGCTCCTGTGCGGAGTCACCTAGTGCAG”, the binding signal is 3440 fluorescence intensity (a.u.).

In the case of “GATGTTCAGATGTACAACAGTAATTTGATTGCATCGGCTTCGGAGTCACCTAGTGCAG”, the binding signal was 3270 fluorescence intensity (a.u.). As to “AGAGCTGAGCCTTATGTGTGGTCTGTCTGTGCCTAGTCGACGGAGTCACCTAGTGCAG”, the binding signal is 48400 fluorescence intensity (a.u.).

In the case of “TCTCCCAGGCCACCATCGGCGTCCACATCCCGCCGTCCGCCGGAGTCACCTAGTGCAG”, the binding signal was 3510 fluorescence intensity (a.u.). For the sequence “ATGGCTGTTGATTTTAATAGTGCAGGAGTGGTTTATAGCTCGGAGTCACCTAGTGCAG”, the binding signal was 4220 fluorescence intensity (a.u.). For the sequence “TGAATTGGAGCGACCGTGAGAGGTAGCATAGAATGTCATGCGGAGTCACCTAGTGCAG”, the binding signal was 3270 fluorescence intensity (a.u.).

Values taken from paper PMC7819943, “Rice protein-binding microarrays: a tool to detect cis-acting elements near promoter regions in rice”.
